{
  "source": "PubChem BioAssay AID493169",
  "about": "(National Center for Advancing Translational Sciences (NCATS), 2011)",
  "note": "Records with an inconclusive call do not appear. Entries that show only a call come without a potency. The source made the active and inactive calls. Calls follow the shape of the dose curve; as a rule, active = well fitted inhibition curve with a large enough effect; inconclusive = small, poorly fitted or top-dose-only effect; inactive = flat fitted curve, though single readings scatter. Potency is read from the fitted curve at half-maximal effect.",
  "data": [
    {"experiment": "CHOP2 Reporter Counterscreen Assay for Inhibitors of Ubiquitin-specific Protease USP2a;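 also: activated enterokinase alone at 50 pM in a cell-free format rather than USP2a or CHOP2; nearly all actives have a fitted effect of over 55% in size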", "settings": "purified enterokinase, fluorogenic substrate, 485/531 nm; series mostly up to 38.3 µM", "method_in_brief": "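Cell-free counterscreen with pre-activated enterokinase alone (50 pM final) in 20mM Tris-HCl pH 8.0, 2mM CaCl2, 2mM beta-mercaptoethanol, 0.05% CHAPS; compound preincubation 30 min RT, reporter substrate 25nM final, fluorescence read after 10 min (Ex 485/Em 531).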", "values": [
      {"compound": "O=C(COc1ccccc1)Nc1nnc(-c2ccc(Cl)s2)o1", "Potency": "inactive"},
      {"compound": "COc1ccc(C(=O)OCC(=O)c2c[nH]c3ccccc23)c(OC)c1", "Potency": "inactive"},
      {"compound": "N#Cc1c(-c2cccs2)nc(SCc2ccc(Cl)cc2)[nH]c1=O", "Potency": "inactive"},
      {"compound": "CC1CCCCN1CCNC(=O)CC1Oc2ccccc2NC1=O", "note": "(stereo not given)", "Potency": "inactive"},
      {"compound": "Cc1nc(NC(C)C)c2cnn(CCc3ccccc3)c2n1", "Potency": "inactive"},
      {"compound": "Cc1ccccc1NC(=O)CSc1nnc(-c2ccco2)c(-c2ccco2)n1", "Potency": "inactive"},
      {"compound": "Cc1cc(C)n2cc(CSc3nnnn3-c3ccccc3C)nc2n1", "Potency": "inactive"},
      {"compound": "CCOC(=O)c1[nH]c2ccc(OC)cc2c1NC(=O)CCN1CCC(C)CC1", "Potency": "inactive"},
      {"compound": "Cc1c(NC(=O)c2ccc(COc3ccc4ccccc4c3)o2)c(=O)n(-c2ccccc2)n1C", "Potency": "inactive"},
      {"compound": "CN(C)c1ccc(-c2ccccc2)nn1", "Potency": "inactive"},
      {"compound": "CC1CCCC(N2CCN(C(=O)c3cccc(F)c3)CC2)C1", "note": "(stereo not given)", "Potency": "inactive"},
      {"compound": "O=C(COc1ccccc1)NCc1nnc(SCC(=O)Nc2nccs2)n1-c1ccccc1", "Potency": "inactive"},
      {"compound": "CS(=O)(=O)c1ccc(C(=O)Nc2nc(-c3ccco3)c(-c3ccco3)s2)cc1", "Potency": "inactive"},
      {"compound": "COC(=O)c1c(O)c2c([nH]c1=O)CCCC2", "Potency": "inactive"},
      {"compound": "COc1ccc(CC(NC(C)=O)C(=O)NC2CCN(c3nc(C)cc(C)c3C#N)CC2)c(OC)c1", "note": "(stereo not given)", "Potency": "inactive"},
      {"compound": "COc1cc(C(O)P(=O)(OC(C)C)c2ccc(N(C)C)cc2)cc(OC)c1OC", "note": "(stereo not given)", "Potency": "inactive"},
      {"compound": "CCC(C)NC(=O)CSC1=Nc2ccccc2C2=NC(c3ccccc3)C(=O)N12", "note": "(stereo not given)", "Potency": "inactive"},
      {"compound": "O=S(=O)(c1ccccc1)N(CC1CO1)c1cc(Cl)ccc1Cl", "note": "(stereo not given)", "Potency": "inactive"},
      {"compound": "CC1(C)CC(=O)C=C(NCc2cccs2)C1", "Potency": "inactive"},
      {"compound": "CC1(C)CC(=O)C2=C(C1)Oc1ncn(CCCO)c(=N)c1C2c1ccccc1", "note": "(stereo not given)", "Potency": "inactive"},
      {"compound": "COc1ccccc1C1NC(c2ccccc2OC)C(C)C(=O)C1C", "note": "(stereo not given)", "Potency": "inactive"},
      {"compound": "O=C(c1ccccc1)N1CCN(C2C3CC4CC(C3)CC2C4)CC1", "note": "(stereo not given)", "Potency": "inactive"},
      {"compound": "O=[N+]([O-])c1cc(-c2ccc(/C=N\\n3cnnc3)o2)cc([N+](=O)[O-])c1", "Potency": "10 µM (active)"},
      {"compound": "CCCn1nnc(NC(=O)c2cccc(OCC(C)C)c2)n1", "Potency": "inactive"},
      {"compound": "CCCCCCCCCCOC(=O)Cn1c(COc2ccc(OC)cc2)[n+](C)c2ccccc21", "Potency": "10 µM (active)"},
      {"compound": "Cc1ccccc1[C@@H]1C(C#N)=C(N)S[C@H]1C(=O)c1ccccc1", "Potency": "inactive"},
      {"compound": "Cc1cc(-c2csc(NCc3ccccc3)n2)c(C)n1C", "Potency": "12.6 µM (active)"},
      {"compound": "Cc1ccc(NS(=O)(=O)c2cccc(C(=O)OCC(=O)NCc3ccco3)c2)cc1", "Potency": "10 µM (active)"},
      {"compound": "Cc1ccc2oc(=O)c3cnn(CC(=O)NCCCOC(C)C)c3c2c1", "Potency": "inactive"},
      {"compound": "Cc1ccc(CNC(=O)CCNS(=O)(=O)c2ccc(C)cc2)cc1", "Potency": "inactive"},
      {"compound": "O=C(CSc1ccc(Br)c2cccc(Cl)c12)Nc1ccc(S(=O)(=O)Nc2nccs2)cc1", "Potency": "11.2 µM (active)"},
      {"compound": "Cc1ccccc1C(=O)Nc1ccc2nc3n(c(=O)c2c1)CCC3", "Potency": "inactive"},
      {"compound": "Cc1c(NC(=O)C2CCCN2S(=O)(=O)c2ccc(Cl)cc2)c(=O)n(-c2ccccc2)n1C", "note": "(stereo not given)", "Potency": "inactive"},
      {"compound": "Cc1ccc(C(=O)CSc2nnc(CNc3nc(-c4ccccc4)cs3)n2C)cc1", "Potency": "inactive"},
      {"compound": "CCn1c2ccccc2c2nc3ccccc3nc21", "Potency": "inactive"},
      {"compound": "COc1cccc(/C=N/n2c(SC)nnc2-c2ccccc2)c1O", "Potency": "inactive"},
      {"compound": "O=C1NC(=Nc2ccc3ccccc3c2)S/C1=C/c1ccco1", "Potency": "10 µM (active)"},
      {"compound": "CCn1nnnc1SCC(=O)Nc1cccc(C)n1", "Potency": "inactive"},
      {"compound": "O=C(Nc1cnn(Cc2ccccc2)c1)c1nc2ncccn2n1", "Potency": "inactive"},
      {"compound": "CC1Cc2ccccc2N1C(=O)Cn1c(=O)oc2cc(S(=O)(=O)NC3CCCC3)ccc21", "note": "(stereo not given)", "Potency": "inactive"}
    ]}
  ]
}
